# Screening results from PubChem BioAssay.
# Hits are enriched below; roughly 2.3% of the tested compounds scored in any of these assays.
# p53ts 32C tox = cytotoxicity in p53ts cells at permissive temperature. H1299-p53A138V at 32C, ATP luminescence viability, 24 h. Potency, µM (doses to about 46.1 µM), for the others: top-dose activity change, negative = cytotoxicity, hits mostly cytotoxic. hit rate 0.93% among 130,000;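 note: 0% = DMSO and -100% = full killing by reference compound; nearly all actives have a fitted effect of over 55% in size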
#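 ATP-content luminescence (ATPlite) read-out after 24 h compound exposure at 32C in H1299-p53A138V cells (600/well). Tested up to 46 uM. Normalized to DMSO (0%) and 100 uM tamoxifen (100% killing); Hill-fit AC50.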
# IkB signaling = inhibitors of IkB signaling in ABC-DLBCL cells. AID 445. Potency, µM (highest dose often 57.1 µM), for inactives: top-dose IkBa stabilization activation. hit rate 0.04% among 110,000. ABC-DLBCL IkBa-CBG/CBR dual luciferase ratio, 4 h; response scale: scaled: untreated 0%, proteasome inhibitor 100%; active = well fitted curve in the direction sought with a large enough effect in the signal ratio, not every such curve was filed as active; inconclusive = small, poorly fitted or top-dose-only effect, or a change in a side signal; the % refers to the signal ratio;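 note: the direction sought is a rising ratio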
#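 Curves were fitted separately to fusion (green), unfused (red) and ratio luminescence, then classed by r2, magnitude and activity. Cells: OCI-Ly3, 4 h compound plus doxycycline at 37C; 10 uM MG-132 defined full response.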
# p53ts 39C tox = p53ts cell cytotoxicity, nonpermissive temperature. H1299-p53A138V viability at 39C, ATP luminescence, 24 h. Potency, µM (series often up to 46.1 µM), for inactives: at the highest dose activity change, negative = cell killing, actives largely listed as cytotoxic. hit rate 1.5% among 130,000. AID 902; note: % is set by controls: 0 for no effect and ±100 for the full control effect; nearly all actives have a fitted effect of over 55% in size
# Imprint erasure = genomic imprint erasure induction; mouse ES Peg3-LacZ reporter, beta-gal luminescence, 40 h; Potency, µM (doses to about 60.7 µM), inactives show at the top dose activity change, positive = activation, usual class: activators; hit rate 0.02% among 110,000; AID 1948
#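 Readout: BetaGlo luminescence (5 min, room temp) for LacZ from the normally silent maternal Peg3 allele in female Peg3LacZ-Neo ES cells. Cells 300/well, 40 h, 37C, 5% CO2. Data normalized per plate to negative controls.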
# ERK AVP inh = blocks ERK signaling stimulated by vasopressin. HEK293-V1b, vasopressin-stimulated pERK AlphaScreen. Potency, µM (doses to about 57.5 µM), for inactives: at the top dose activity, negative = inhibition, actives largely listed as inhibitors. hit rate 0.99% among 72,000; note: % is set by controls: 0 for no effect and ±100 for the full control effect; nearly all actives have a fitted effect of over 55% in size
#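 HEK293 cells stably expressing V1b receptor, seeded overnight in 1% FBS, were treated with compounds for 30 min at 37C, then stimulated 5 min with 25 nM vasopressin; phospho-ERK read by AlphaScreen SureFire after lysis.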
# Active calls of the source: *; u = inconclusive; x = no result shown; [ ] = dose if it differs, or a comment. Unless noted, calls come from the whole dose curve; as a rule, active = well fitted curve in the direction sought with a large enough effect; inconclusive = small, poorly fitted or top-dose-only effect, or another doubt; inactive = no such curve, though single readings can be large; an effect the other way counts as inactive or inconclusive. Potency is the fitted concentration of half-maximal effect.
SMILES,p53ts 32C tox,IkB signaling,p53ts 39C tox,Imprint erasure,ERK AVP inh
CN(CCc1ccc(Cl)c(Cl)c1)CCN1CCCCCC1,u,0%,16µM*,-22%,13%
CCN(CC)CCn1c(=N)n(CCOc2ccccc2Cl)c2ccccc21,u,u,10µM*,-7%[10.9 µM],x
CN(C)CCNS(=O)(=O)N(C)C,5%[9.22 µM],0%[11.4 µM],-7%[9.22 µM],-1%[10.9 µM],1%[11.5 µM]
Cc1ccc(C2C(C(N)=S)=C(N)OC3=C2C(=O)CC(C)(C)C3)cc1 (stereo not drawn),-5%,x,-23%,x,x
Cc1ccc(NC(=O)CSc2ncc(-c3ccccc3)[nH]2)cc1,8%,u,-23%,-11%[10.9 µM],x
O=S(=O)(c1cccc(C(F)(F)F)c1)N1c2ccccc2-n2cccc2[C@H]1c1cccnc1,22%[9.22 µM],9%[11.4 µM],9%[9.22 µM],-12%[10.9 µM],u
Brc1ccc(-c2nc(-c3ccccn3)no2)o1,7.9µM*,u,6.3µM*,-95%,-6%
C=C1CC[C@@H]2[C@](C)(CC[C@@H](O)[C@]2(C)CO)[C@@H]1C/C=C1/C(=O)OC[C@H]1O,x,10%[11.4 µM],x,x,x
COc1ccc(-n2nnnc2S(=O)(=O)CC(=O)N2CCCCC2)cc1,20µM*,u,u,-35%,15%
O=C(Cn1ncc2c(=O)oc3ccccc3c21)NCCN1CCN(c2ccccc2F)CC1,0%,1%,6%,7%,-3%
COc1ccc(O)c(C(=O)CC(=O)c2ccc(F)cc2)c1,6.3µM*,u,6.3µM*,-92%,17%
COc1ccc(Nc2cc(C(=O)NCCCN3CCN(c4ccc(OC)cc4)CC3)c3ccccc3n2)cc1,u,u,13µM*,-20%[10.9 µM],x
COc1ccc2oc(-c3ccc(O)cc3)cc(=O)c2c1,5µM*,0%[11.4 µM],7.9µM*,-87%,40µM*
COc1cccc(-c2nccc(NCc3cccc(C)c3)n2)c1,3%,0%[11.4 µM],-9%,-31%,-28%
CCn1c(/C(C#N)=C/c2ccccc2Cl)nc2ccccc21,-21%,u,u,-11%[10.9 µM],x
CCN(CC)CCCC(C)NC(=O)c1ccc(Cc2nc3ccccc3[nH]2)cc1 (stereo not drawn),9%,x,-4%,x,x
COc1ccccc1-c1cc(C(F)(F)F)nc(S(=O)(=O)CCCC(=O)Nc2cc(Br)ccc2O)n1,20µM*,u,u,-17%[10.9 µM],x
CC(C)c1ccc(OC(=O)c2cc(-c3ccc4c(c3)OCCO4)on2)cc1,13µM*,0%,20µM*,-19%[10.9 µM],x
C/C(CC/C(C)=N/O)=N/O,-1%[9.22 µM],-1%[11.4 µM],-1%[9.22 µM],-1%[10.9 µM],-12%[11.5 µM]
FC(F)C(F)(F)C(F)(F)C(F)(F)c1cc(-c2ccccc2)n[nH]1,u,u,u,2%,2.5µM*
CCN(Cc1ccccc1)C(=O)Nc1ccc2c(c1)N(C)C(=O)c1ccccc1S2,6%,6%,42%,-4%[10.9 µM],x
O=c1c2c(nc3cc(-c4ccc(F)cc4)[nH]n13)CCCC2,13µM*,u,10µM*,-81%,-16%
COc1ccc(N2Cc3cccc(C(=O)Nc4ccc(C(C)C)cc4)c3C2=O)cc1,5µM*,-1%,4µM*,-12%[10.9 µM],x
O=Nc1c(-c2c(O)[nH]c3ccccc23)[nH]c2ccccc12,25µM*,u,25µM*,-24%,10µM*
CCOc1ccc(-c2cc(C(=O)NCCc3ccccc3)c3c(-c4ccc(C)cc4)[nH]nc3n2)cc1,-12%,-1%,16µM*,-10%[10.9 µM],x
SMILES,p53ts 32C tox,IkB signaling,p53ts 39C tox,Imprint erasure,ERK AVP inh
CCCCCCCCCCCCCCCC(=O)NCCc1ccc(O)c(O)c1,13%,x,-15%,-21%,2%
COc1ccc(Nc2nc(N)c3cc(OC)c(OC)cc3n2)cc1,u,u,13µM*,-39%[10.9 µM],x
c1ccc2c[n+](Cc3ccnc4ccccc34)ccc2c1,-15%[9.22 µM],-1%[11.4 µM],-17%[9.22 µM],4%[10.9 µM],12%[11.5 µM]
c1ccc2c(c1)Cn1c-2nc2ccccc21,13µM*,u,7.9µM*,-89%,-3%
CCOc1ccc(CCNC(=O)CCCc2cc(-c3ccc(OCC)cc3)on2)cc1,-3%,u,-5%,26%[10.9 µM],x
CCOC(=O)c1ccccc1NC(=O)NCc1c(-n2cccc2)sc2c1CCCC2,4%,0%,3%,-11%[10.9 µM],x
CC(C)c1ccc(Nc2c(-c3ccccc3O)nc3cnccn23)cc1,u,u,5µM*,-7%[10.9 µM],x
CCC(C)NC(=O)CSc1c2c(nc3cc(Cl)ccc13)CCCC2 (stereo not drawn),2%,10%,-10%,-13%[10.9 µM],x
CC(=O)c1ccc(S(=O)(=O)Nc2ccc(-c3ccc(N4CCCCC4)nn3)cc2)cc1,u,u,4µM*,5%[10.9 µM],x
Cc1ccc(NC(=O)CCSc2nc(-c3ccc4c(c3)OCO4)cc(C(F)(F)F)n2)cc1,-7%,1%,8%,-6%[10.9 µM],x
CCOc1ccc(-c2nc3ccccc3c(=O)o2)cc1,2.5µM*,u,2.5µM*,-36%[10.9 µM],x
O=[N+]([O-])c1ccc2c(N=Nc3ccc4ccccc4c3O)c(O)cc(S(=O)(=O)O)c2c1,-6%[9.22 µM],3%[11.4 µM],-12%[9.22 µM],8%[10.9 µM],-20%[11.5 µM]
CC(C)(C)CC(C)(C)c1ccc(O)c(Cc2ccc(Cl)cc2Cl)c1,u,x,25µM*,-35%,19%
Cc1c(N=c2c(=O)c3ccccc3c2=O)c(=O)n(-c2ccccc2)n1C,10µM*,u,13µM*,-47%,20µM*
CC(c1nnc(SCC(=O)c2c(N)n(C)c(=O)n(C)c2=O)n1-c1ccc(Cl)cc1)N(C)C (stereo not drawn),5%,0%,8%,-7%,40µM*
Cc1cccc(NC(=O)c2ccc3oc(=O)c(S(=O)(=O)c4ccc(F)cc4)cc3c2)c1C,-7%,u,u,-2%[10.9 µM],x
CC(C)c1ccc(C2N=C(N)Nc3nc4ccccc4n32)cc1 (stereo not drawn),2%,u,10µM*,-6%[10.9 µM],x
CCN1CCN(c2cc(C)c3cc(NC(=O)/C=C/c4cccc(Cl)c4)ccc3n2)CC1,u,u,3.2µM*,-20%[10.9 µM],x
Nc1cc(Cl)c([N+](=O)[O-])cc1O,-1%[1.84 µM],0%,-5%,-5%,0%
CC(C)CCNC(=O)c1nn(C)c2c1CSc1ccccc1-2,-5%,-1%,-4%,-6%[10.9 µM],x
COc1ccc(OC)c(S(=O)(=O)Nc2cccc(-c3ccc(N4CCCCC4)nn3)c2)c1,-3%,-1%,u,13%[10.9 µM],x
Clc1ccccc1OCc1nc(-c2ccccn2)no1,u,u,u,-77%,7%
